# A number with no mark means an inactive call. Inconclusive results are not listed. Where a call stands in place of a potency, no number is given. The source made the active and inactive calls. Unless noted, the call rests on the fitted dose curve; in most records, active means well fitted curve in the direction sought with a large enough effect in the repeat runs; inconclusive means weak or mixed curves; inactive means no such curve, though single readings can be large; an effect the other way counts as inactive or inconclusive.
# Legend:
# [1] = target: Thyrotropin-releasing hormone receptor (Homo sapiens) (UniProt P34981); assay: qHTS assay to identify small molecule agonists of the thyrotropin-releasing hormone receptor (TRHR) signaling pathway (AID 1346891; calls by dose curve;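 further: HEK293 cells expressing TRHR with calcium dye readout; series mostly up to about 58 µM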)
# In short: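 Kinetic fluorescence (3 min, 1 s intervals) reported intracellular calcium after compound transfer onto TRHR-Hek293 cells pre-loaded with dye for 2 h at 37 °C.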
# [2] = Human pregnane X receptor (PXR) small molecule agonists, qHTS cell viability counter screen (AID 1346977); further: nearly all actives have a fitted effect of over 50% in size; further: potency means the concentration at half of the fitted maximal effect
# In short: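 HepG2 cells stably carrying the PXR-Luc reporter are cultured with 5% charcoal-stripped FBS and treated with compounds for 24hr. CellTiter-Fluor is added at 23hr and fluorescence is read after 1hr.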
# [3] = Caspase-3/7 induction in HepG2 cells by small molecules, qHTS assay (AID 1346978); further: nearly all actives have a fitted effect of over 15% in size
# In short: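 Caspase-3/7 induction was measured by Caspase-Glo 3/7 luminescence (30 min, room temperature) after a 17 hr compound exposure of wild-type HepG2 cells seeded at 2,000 per well and pre-incubated 5 hr.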
# [4] = Caspase-3/7 induction in CHO-K1 cells by small molecules, qHTS cell viability counter screen (AID 1346979); further: nearly all actives have a fitted effect of over 35% in size; further: potency means the concentration at half of the fitted maximal effect
# In short: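 Seeding: 1,500 CHO-K1 cells/well. Rest: 5hr, 37C. Treatment: compounds in DMSO, 16hr. Read: CellTiter-Fluor, 1hr, fluorescence.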
# [5] = Caspase-3/7 induction in CHO-K1 cells by small molecules, qHTS assay (AID 1346980); further: nearly all actives have a fitted effect of over 15% in size
# In short: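 Luminescent Caspase-Glo 3/7 read (30min, room temperature) quantified apoptosis induction. Cells were wild-type CHO-K1, treated with compound for 17hr at 37 C and 5% CO2.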
# [6] = Caspase-3/7 induction in HepG2 cells by small molecules, qHTS cell viability counter screen (AID 1346981); further: nearly all actives have a fitted effect of over 30% in size; further: potency means the concentration at half of the fitted maximal effect
# In short: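 Wild-type HepG2 cells, 2,000/well, settled 5 hr at 37 C, 5% CO2 before compound addition. Viability read by CellTiter-Fluor fluorescence, reagent added after 16 hr compound exposure, then 1 hr at 37C, in the same wells as the caspase read.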
# [7] = target: Nuclear receptor subfamily 1 group I member 2 (Homo sapiens) (UniProt O75469); assay: Human pregnane X receptor (PXR) small molecule agonists, qHTS assay (AID 1346982); further: nearly all actives have a fitted effect of over 35% in size; further: potency means the concentration at half of the fitted maximal effect
# In short: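 PXR-Luc HepG2 reporter cells (CYP3A4-driven luciferase) in 5% charcoal-stripped FBS medium, plated 5 h before compound addition, then treated 24 h at 37C. Luciferase read by ONE-Glo luminescence after 30 min at room temperature.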
# [8] = target: Cytochrome P450 2D6 (Homo sapiens) (UniProt P10635); assay: Cytochrome P450 Family 2 Subfamily D Member 6 (CYP2D6) small molecule antagonists: luciferase reporter qHTS assay (AID 1671196); further: nearly all actives have a fitted effect of over 50% in size; further: potency means the concentration at half of the fitted maximal effect
# In short: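 Cell-free P450-Glo system: CYP2D6 with proluciferin substrate was pre-incubated with compound for 10 min, then reacted with NADPH regeneration for 1 h at room temperature. Luciferin product was detected after 20 min, and data were reported as relative luminescence units.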
# [9] = target: Cytochrome P450 2C19 (Homo sapiens) (UniProt P33261); assay: Cytochrome P450 Family 2 Subfamily C Member 19 (CYP2C19) small molecule antagonists: luciferase reporter qHTS assay (AID 1671197); further: nearly all actives have a fitted effect of over 65% in size; further: potency means the concentration at half of the fitted maximal effect
# In short: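 Quantitative high-throughput screen of the Tox21 library using CYP2C19 with proluciferin substrate. Reaction: NADPH regeneration, 37C, 1 h, after 10 min compound preincubation at room temperature. Readout: luminescence.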
# [10] = target: Cytochrome P450 2C9 (Homo sapiens) (UniProt P11712); assay: Cytochrome P450 Family 2 Subfamily C Member 9 (CYP2C9) small molecule antagonists: luciferase reporter qHTS assay (AID 1671198); further: nearly all actives have a fitted effect of over 50% in size; further: potency means the concentration at half of the fitted maximal effect
# In short: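 Enzyme-substrate mix preincubated with compound 10 min at room temperature; reaction started with NADPH regeneration solution, 1 h 37C. Luminescent luciferin product read after 20 min detection reagent.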
# [11] = target: Cytochrome P450 1A2 (Homo sapiens) (UniProt P05177); assay: Cytochrome P450 Family 1 Subfamily A Member 2 (CYP1A2) small molecule antagonists: luciferase reporter qHTS assay (AID 1671199); further: nearly all actives have a fitted effect of over 50% in size; further: potency means the concentration at half of the fitted maximal effect
# In short: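 P450-Glo CYP1A2 enzyme–proluciferin substrate mix with compound 10 min at room temperature, then NADPH regeneration 1 h at room temperature. Luciferin detection reagent added, luminescence read after 20 min; furafylline positive control.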
# [12] = target: Voltage-gated inwardly rectifying potassium channel KCNH2 (Homo sapiens) (UniProt Q12809); assay: Human Ether-a-go-go-Related Gene (hERG) channel small molecule antagonists: fluorescence cell-based qHTS assay (AID 1671200)
# In short: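 First, 1000 cells per well are seeded and cultured overnight at 37 C. Next, FluxOR II dye is loaded for 1 h at room temperature, protected from light. After 10 more minutes, stimulus is added and fluorescence is read.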
# [13] = target: Cytochrome P450 3A4 (Homo sapiens) (UniProt P08684); assay: Cytochrome P450 Family 3 Subfamily A Member 4 (CYP3A4) small molecule antagonists: luciferase reporter qHTS assay (AID 1671201); further: nearly all actives have a fitted effect of over 50% in size; further: potency means the concentration at half of the fitted maximal effect
# In short: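 Enzyme and proluciferin substrate are mixed with test chemicals for 10 min, then NADPH regeneration system drives turnover for 1 h at room temperature. A detection reagent halts the reaction; luminescence after 20 min gives relative activity.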
# [14] = target: Nuclear receptor subfamily 1 group I member 2 (Rattus norvegicus) (UniProt Q9R1A7); assay: Rat pregnane X receptor (rPXR) activation by small molecules, qHTS assay (AID 1346983); details: rPXR luciferase reporter cells, One-Glo luminescence, 24 h; max activation: active compounds read high; further: nearly all actives have a fitted effect of over 20% in size
# In short: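 Luminescent readout (One-Glo luciferase, 30 min room temperature) followed 24 hr compound treatment at 37 C of rPXR cells plated 2,000 per well and preincubated 5hr; qHTS format with compounds delivered in DMSO.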
# [15] = target: Nuclear receptor subfamily 1 group I member 2 (Homo sapiens) (UniProt O75469); assay: CYP3A4 induction through human pregnane X receptor (PXR) by small molecules, qHTS assay (AID 1346984); further: nearly all actives have a fitted effect of over 40% in size
# In short: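 DPX-2 HepG2 cells carrying a PXR response element and CYP3A4-promoter luciferase construct, treated with compounds 24 hr at 37C. Then P450-Glo CYP3A4 Luciferin-IPA substrate (3uM final) for 3 hr at 37C, One-Glo added, luminescence read.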
# [16] = target: Nuclear receptor subfamily 1 group I member 2 (Homo sapiens) (UniProt O75469); assay: Human pregnane X receptor (PXR) activation by small molecules, qHTS assay (AID 1346985); further: nearly all actives have a fitted effect of over 40% in size
# In short: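 DPX-2 cells (HepG2 co-transfected with a PXR response element and a CYP3A4-promoter luciferase construct) were seeded at 2,000 per well, rested 5 hr at 37C, then exposed to DMSO-dissolved compounds for 24 hr. Activation was read as luciferase luminescence.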
# Chain of Nuclear receptor subfamily 1 group I member 2 (Homo sapiens) (O75469 whole entry, looked up): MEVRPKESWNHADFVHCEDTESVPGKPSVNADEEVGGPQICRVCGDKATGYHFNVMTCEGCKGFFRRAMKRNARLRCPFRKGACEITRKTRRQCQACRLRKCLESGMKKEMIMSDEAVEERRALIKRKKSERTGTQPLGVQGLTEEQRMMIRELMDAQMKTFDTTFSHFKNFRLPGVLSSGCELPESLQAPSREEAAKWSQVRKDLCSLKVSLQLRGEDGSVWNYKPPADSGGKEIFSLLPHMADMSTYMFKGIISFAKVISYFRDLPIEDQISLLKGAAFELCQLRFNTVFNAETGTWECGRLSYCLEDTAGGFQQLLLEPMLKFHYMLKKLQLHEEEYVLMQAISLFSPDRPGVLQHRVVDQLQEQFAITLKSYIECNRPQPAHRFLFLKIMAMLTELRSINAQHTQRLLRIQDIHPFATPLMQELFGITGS
# Chain of Cytochrome P450 2C9 (Homo sapiens) (P11712 whole entry, looked up): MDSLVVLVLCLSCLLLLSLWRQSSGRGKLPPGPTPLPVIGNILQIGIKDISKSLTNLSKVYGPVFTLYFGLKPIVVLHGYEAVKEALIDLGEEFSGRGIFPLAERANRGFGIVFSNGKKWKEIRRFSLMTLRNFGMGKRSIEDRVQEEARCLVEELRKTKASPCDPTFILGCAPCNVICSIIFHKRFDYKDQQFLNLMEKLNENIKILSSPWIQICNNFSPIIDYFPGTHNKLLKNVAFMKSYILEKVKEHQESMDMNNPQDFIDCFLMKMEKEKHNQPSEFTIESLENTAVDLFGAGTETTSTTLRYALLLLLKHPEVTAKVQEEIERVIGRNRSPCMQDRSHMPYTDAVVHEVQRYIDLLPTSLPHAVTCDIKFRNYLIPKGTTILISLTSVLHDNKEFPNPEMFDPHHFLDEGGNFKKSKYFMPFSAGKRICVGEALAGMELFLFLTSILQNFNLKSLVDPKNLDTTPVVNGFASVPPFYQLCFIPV
# Chain of Cytochrome P450 1A2 (Homo sapiens) (P05177 whole entry, looked up): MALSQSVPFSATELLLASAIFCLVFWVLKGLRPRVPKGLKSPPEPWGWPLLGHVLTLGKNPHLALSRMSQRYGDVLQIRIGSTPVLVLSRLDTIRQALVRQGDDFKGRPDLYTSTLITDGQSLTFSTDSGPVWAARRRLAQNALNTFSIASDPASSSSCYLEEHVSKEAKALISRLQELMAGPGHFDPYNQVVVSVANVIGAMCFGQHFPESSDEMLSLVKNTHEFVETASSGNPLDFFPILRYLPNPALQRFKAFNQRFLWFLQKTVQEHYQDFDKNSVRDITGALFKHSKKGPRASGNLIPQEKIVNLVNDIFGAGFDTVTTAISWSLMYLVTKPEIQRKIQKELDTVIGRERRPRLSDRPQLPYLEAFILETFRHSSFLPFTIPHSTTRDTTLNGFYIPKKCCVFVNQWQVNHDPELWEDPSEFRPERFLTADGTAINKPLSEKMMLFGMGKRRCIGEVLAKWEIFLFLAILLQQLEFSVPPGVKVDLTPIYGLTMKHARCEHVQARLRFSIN
# Chain of Cytochrome P450 2C19 (Homo sapiens) (P33261 whole entry, looked up): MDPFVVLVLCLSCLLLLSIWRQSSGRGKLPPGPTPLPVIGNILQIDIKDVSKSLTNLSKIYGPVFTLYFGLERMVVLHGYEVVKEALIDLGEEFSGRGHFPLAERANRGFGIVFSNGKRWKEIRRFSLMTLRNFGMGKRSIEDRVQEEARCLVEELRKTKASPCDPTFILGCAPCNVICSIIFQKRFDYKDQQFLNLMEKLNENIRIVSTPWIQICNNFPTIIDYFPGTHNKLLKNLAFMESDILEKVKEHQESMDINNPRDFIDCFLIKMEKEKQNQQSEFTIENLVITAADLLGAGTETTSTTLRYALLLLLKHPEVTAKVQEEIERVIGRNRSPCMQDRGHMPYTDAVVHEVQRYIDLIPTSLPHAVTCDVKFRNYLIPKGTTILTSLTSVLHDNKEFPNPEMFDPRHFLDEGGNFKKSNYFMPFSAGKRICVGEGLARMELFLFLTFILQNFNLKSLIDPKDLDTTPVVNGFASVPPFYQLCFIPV
# Chain of Cytochrome P450 2D6 (Homo sapiens) (P10635 whole entry, looked up): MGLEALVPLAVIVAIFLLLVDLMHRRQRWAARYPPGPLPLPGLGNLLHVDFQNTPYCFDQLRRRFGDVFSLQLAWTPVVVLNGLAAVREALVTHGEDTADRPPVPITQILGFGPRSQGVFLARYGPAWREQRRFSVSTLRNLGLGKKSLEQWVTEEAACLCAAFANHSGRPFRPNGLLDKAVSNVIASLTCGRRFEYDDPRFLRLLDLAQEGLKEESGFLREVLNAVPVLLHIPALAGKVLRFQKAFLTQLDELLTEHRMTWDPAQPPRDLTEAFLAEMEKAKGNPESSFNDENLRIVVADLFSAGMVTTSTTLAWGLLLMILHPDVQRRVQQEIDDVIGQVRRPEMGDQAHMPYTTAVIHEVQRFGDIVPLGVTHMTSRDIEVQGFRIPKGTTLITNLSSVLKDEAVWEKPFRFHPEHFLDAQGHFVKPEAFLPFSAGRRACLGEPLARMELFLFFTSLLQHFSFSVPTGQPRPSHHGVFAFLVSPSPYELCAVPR
# Chain of Cytochrome P450 3A4 (Homo sapiens) (P08684 whole entry, looked up): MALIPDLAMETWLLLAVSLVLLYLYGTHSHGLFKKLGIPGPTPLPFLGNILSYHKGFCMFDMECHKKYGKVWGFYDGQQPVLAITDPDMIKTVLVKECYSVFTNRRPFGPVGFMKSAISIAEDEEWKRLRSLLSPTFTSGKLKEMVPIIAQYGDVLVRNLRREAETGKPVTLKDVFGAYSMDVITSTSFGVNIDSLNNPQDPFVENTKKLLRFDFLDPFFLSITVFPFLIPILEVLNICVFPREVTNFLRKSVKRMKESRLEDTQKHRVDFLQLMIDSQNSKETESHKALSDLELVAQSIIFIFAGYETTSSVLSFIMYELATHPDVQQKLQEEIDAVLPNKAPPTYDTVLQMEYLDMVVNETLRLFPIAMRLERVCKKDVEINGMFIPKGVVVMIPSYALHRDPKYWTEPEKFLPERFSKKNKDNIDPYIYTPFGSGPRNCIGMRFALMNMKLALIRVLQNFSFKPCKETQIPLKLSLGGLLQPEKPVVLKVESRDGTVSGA
# Chain of Thyrotropin-releasing hormone receptor (Homo sapiens) (P34981 whole entry, looked up): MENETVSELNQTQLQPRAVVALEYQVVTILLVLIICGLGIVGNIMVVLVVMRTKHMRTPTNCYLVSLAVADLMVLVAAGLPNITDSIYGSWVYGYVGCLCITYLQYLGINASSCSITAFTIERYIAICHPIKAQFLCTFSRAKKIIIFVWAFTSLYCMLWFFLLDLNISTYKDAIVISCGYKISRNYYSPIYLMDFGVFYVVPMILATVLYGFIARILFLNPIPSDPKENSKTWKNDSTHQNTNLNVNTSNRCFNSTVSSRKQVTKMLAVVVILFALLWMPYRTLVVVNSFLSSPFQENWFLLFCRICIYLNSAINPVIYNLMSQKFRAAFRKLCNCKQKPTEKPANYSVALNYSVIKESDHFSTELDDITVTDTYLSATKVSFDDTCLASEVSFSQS
# Chain of Voltage-gated inwardly rectifying potassium channel KCNH2 (Homo sapiens) (Q12809 whole entry, looked up): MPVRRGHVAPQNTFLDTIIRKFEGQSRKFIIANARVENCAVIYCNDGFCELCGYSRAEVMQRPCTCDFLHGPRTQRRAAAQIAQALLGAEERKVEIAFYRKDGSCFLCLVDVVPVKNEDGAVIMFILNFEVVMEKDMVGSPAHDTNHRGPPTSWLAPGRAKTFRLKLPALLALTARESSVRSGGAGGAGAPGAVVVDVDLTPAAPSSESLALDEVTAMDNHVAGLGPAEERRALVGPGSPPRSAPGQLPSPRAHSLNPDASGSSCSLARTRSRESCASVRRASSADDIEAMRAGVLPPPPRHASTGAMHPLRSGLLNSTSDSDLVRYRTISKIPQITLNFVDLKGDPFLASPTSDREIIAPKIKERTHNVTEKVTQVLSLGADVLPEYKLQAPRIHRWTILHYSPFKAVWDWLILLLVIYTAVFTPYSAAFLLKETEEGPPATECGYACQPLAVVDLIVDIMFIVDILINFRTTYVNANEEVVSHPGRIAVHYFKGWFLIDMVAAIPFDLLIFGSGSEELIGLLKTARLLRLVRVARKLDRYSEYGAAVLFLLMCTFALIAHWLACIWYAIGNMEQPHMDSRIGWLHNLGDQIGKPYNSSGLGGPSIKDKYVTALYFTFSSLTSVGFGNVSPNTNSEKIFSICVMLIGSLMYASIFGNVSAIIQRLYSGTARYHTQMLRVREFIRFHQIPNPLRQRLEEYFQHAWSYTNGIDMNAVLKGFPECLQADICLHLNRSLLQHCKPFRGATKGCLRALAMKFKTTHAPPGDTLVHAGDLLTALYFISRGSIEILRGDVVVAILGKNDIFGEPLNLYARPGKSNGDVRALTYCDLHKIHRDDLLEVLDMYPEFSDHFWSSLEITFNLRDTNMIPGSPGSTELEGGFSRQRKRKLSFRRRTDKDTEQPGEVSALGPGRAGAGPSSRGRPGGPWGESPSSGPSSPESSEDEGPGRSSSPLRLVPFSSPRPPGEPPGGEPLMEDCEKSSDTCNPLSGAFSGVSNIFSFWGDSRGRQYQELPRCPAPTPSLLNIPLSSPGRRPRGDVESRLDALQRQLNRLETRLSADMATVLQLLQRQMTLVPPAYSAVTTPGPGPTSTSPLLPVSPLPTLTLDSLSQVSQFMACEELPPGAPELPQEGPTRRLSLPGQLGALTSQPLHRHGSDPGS
# Chain of Nuclear receptor subfamily 1 group I member 2 (Rattus norvegicus) (Q9R1A7 whole entry, looked up): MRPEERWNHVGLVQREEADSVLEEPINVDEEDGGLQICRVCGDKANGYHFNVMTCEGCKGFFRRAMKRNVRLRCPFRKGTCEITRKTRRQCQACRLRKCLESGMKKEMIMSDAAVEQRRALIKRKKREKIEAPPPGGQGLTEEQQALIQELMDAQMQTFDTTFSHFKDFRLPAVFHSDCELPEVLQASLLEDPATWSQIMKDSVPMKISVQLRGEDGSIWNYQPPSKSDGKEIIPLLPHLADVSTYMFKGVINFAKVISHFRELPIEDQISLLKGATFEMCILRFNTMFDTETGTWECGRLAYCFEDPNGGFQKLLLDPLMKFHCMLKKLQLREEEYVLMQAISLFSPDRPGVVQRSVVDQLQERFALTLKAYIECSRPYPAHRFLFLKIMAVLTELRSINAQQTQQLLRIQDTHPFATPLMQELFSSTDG
Compound,Potency [1],Potency [2],Potency [3],Potency [4],Potency [5],Potency [6],Potency [7],Potency [8],Potency [9],Potency [10],Potency [11],Potency [12],Potency [13],max activation [14] [%],Potency [15],Potency [16]
Cc1cc(C)cc(N)c1,inactive,inactive,inactive,inactive,inactive,inactive,61.9 µM (active),5.09 µM (active),7.19 µM (active),11.4 µM (active),36 µM (active),inactive,3.21 µM (active),,,
C=COCC(C)C,inactive,inactive,inactive,inactive,inactive,inactive,inactive,inactive,inactive,inactive,inactive,inactive,inactive,,,
COc1cc(C(=O)NCCCCCC(=O)O)cc(OC)c1OC,inactive,inactive,inactive,inactive,inactive,inactive,inactive,inactive,inactive,,inactive,inactive,inactive,-0.807,inactive,inactive
NNC(=O)CP(=O)(c1ccccc1)c1ccccc1,inactive,inactive,inactive,inactive,inactive,inactive,inactive,inactive,,,inactive,inactive,,,inactive,inactive
Nc1cccc2c1CN(C1CCC(=O)NC1=O)C2=O (centres undefined),inactive,inactive,inactive,inactive,inactive,inactive,inactive,,,,,inactive,,-1,,inactive
c1cc(N(CC2CO2)CC2CO2)ccc1Cc1ccc(N(CC2CO2)CC2CO2)cc1 (centres undefined),inactive,54.5 µM (active),inactive,54.5 µM (active),inactive,61.1 µM (active),27.3 µM (active),inactive,63.3 µM (active),17.8 µM (active),inactive,inactive,12.6 µM (active),,,
C=C(C)[C@@H]1CCC2=CCC[C@@H](C)[C@]2(C)C1,inactive,inactive,inactive,inactive,inactive,inactive,38.6 µM (active),inactive,11.2 µM (active),63.3 µM (active),inactive,inactive,71 µM (active),,,
CC(C)c1nc(CN(C)C(=O)N[C@H](C(=O)N[C@@H](Cc2ccccc2)C[C@H](O)[C@H](Cc2ccccc2)NC(=O)OCc2cncs2)C(C)C)cs1,inactive,9.44 µM (active),inactive,23.7 µM (active),inactive,21.1 µM (active),5.96 µM (active),,,,,,,,,
O=C(Nc1cccc2c(=O)cc(-c3nn[nH]n3)oc12)c1ccc(OCCCCc2ccccc2)cc1,inactive,inactive,inactive,inactive,inactive,inactive,inactive,inactive,inactive,7.76 µM (active),inactive,inactive,inactive,,,
